# The campaign covered roughly 300,000 compounds. About 37,000 (12%) were called active. Shown is part of a subset that was picked to be rich in actives. A number with no mark means an inactive call. No stated cut-off is given here; in the data, active means max response mostly above about 13% (no sharp cut-off); inactive means mostly below about 14%.
# Test: Cycloheximide Counterscreen for Small Molecule Inhibitors of Shiga Toxin; further: read at 38.3 µM for the half of the compounds with a filed dose; 0% is about no effect
# Conditions: cell reporter, cycloheximide protein synthesis inhibition counterscreen; hits give high values
row,SMILES,max response
1,Cc1cccc(N2C(=O)N3[C@H](c4ccc(F)cc4)[C@@H]4C(=O)N(C5CCCCC5)C(=O)[C@@H]4[C@]3(Cc3ccccc3)C2=O)c1,1.33%
2,CC(C)(C)OC(=O)N1CCC(NC(=O)c2[nH]cnc2C(=O)N[C@@H](Cc2ccccc2)C(=O)OCc2ccccc2)CC1,-1.27%
3,Cc1nc(NC(=O)C23CCC(C)(C(=O)O2)C3(C)C)sc1C (stereo not given),-1.47%
4,Cc1ccc(S(=O)(=O)N(CC(=O)NN=C2CCN(C)CC2)c2ccc(F)cc2)cc1,-0.935%
5,CCc1ccccc1NC(=O)c1ccc2c(c1)CCN2S(C)(=O)=O,-1.1%
6,Cc1nn(-c2ccccc2)c(NC(=O)c2cccs2)c(-c2ccc(Cl)cc2)c1=O,-4.56%
7,O=C(Cc1c(F)cccc1Cl)Nc1ncc([N+](=O)[O-])s1,32.7% (active)
8,CC(=O)Nc1ccc(S(=O)(=O)Nc2cc(C)cn(Cc3ccc(C)cc3)c2=O)cc1,10.7%
9,O=C(O)CC(c1ccccc1F)N1Cc2ccccc2C1=O (stereo not given),-3.84%
10,Cc1ccc(C)c(C(C)NC(=O)C2CCCO2)c1 (stereo not given),-2.44%
11,COc1ccccc1Cc1nc(-c2ccc(C)cc2)no1,35.3% (active)
12,COc1ccc(NC(=O)N2CCC(Cc3ccccc3)CC2)cc1,19.5% (active)
13,Cc1cccc(OC(=O)c2sc3ncn(C)c(=O)c3c2C)c1,32.8% (active)
14,O=C1c2ccccc2C(Nc2ccc3c(c2)OCCO3)N1Cc1ccco1 (stereo not given),86.7% (active)
15,CCN1CCN(c2ccc(NC(=O)c3cnccn3)cc2)CC1,26% (active)
16,O=C(N/N=C/c1ccc(OC(=O)c2ccccc2Cl)cc1)c1ccc(O)cc1,-3.06%
17,CC(C)C(=O)Nc1ccc2oc(=O)ccc2c1,-3.4%
18,COc1ccc(Nc2nc(Cl)nc(NCc3ccco3)n2)cc1,5.68%
19,CCCn1c(NC(=O)C23CC4CC(CC(O)(C4)C2)C3)nc2ccccc21,-2.34%
20,O=C(NCN1CCN(CCO)CC1)c1cnccn1,-4.08%
21,COc1ccc(CNc2ncnc3ccccc23)cc1,-4.12%
22,COc1ccc(-c2[nH]ncc2CN(Cc2nccn2C)C(C)C)cc1F,0.417%
23,COc1cccc(OC)c1C(=O)NC(=S)NCc1ccco1,5.2%
24,Cc1cc(Cl)ccc1NC(=S)N1CCC(C(N)=O)(N2CCCCC2)CC1,-2.11%

row,SMILES,max response
1,CC(C)c1ccc(OCC(=O)N2CCCN(C)CC2)cc1,14.8%
2,Cc1cc(Br)ccc1NC(=O)c1sc2ncn(CC(=O)N3CCN(c4ccccn4)CC3)c(=O)c2c1C,-5.58%
3,CCCCc1nc2cc(C(=O)NCCc3cnn(C)c3)ccc2o1,38.8% (active)
4,Cc1nnc(NC(=O)Nc2ccc(Cl)c(Cl)c2)s1,-2.3%
5,O=c1cc(-c2ccccc2)[nH]c2cc(F)ccc12,-3.07%
6,Cc1cc(Cl)c(S(=O)(=O)N(C)C)cc1OCC(N)=O,4.25%
7,O=C(CCCCCNC(=O)c1ccccc1)N/N=C/c1ccccc1,13.5%
8,CCSCc1nc(N)nc(NCCc2ccccc2)n1,12.6%
9,COc1cc(NC(=S)NCCSc2ccc(C)cc2)cc(OC)c1,2.45%
10,O=C(O)C1CC=CC2CCN(C3CCCCC3)C(=O)C21 (stereo not given),-7.95%
11,COc1ccc(-c2csc3ncnc(N4CCN(S(=O)(=O)c5ccccc5C#N)CC4)c23)cc1,-2.23%
12,COc1ccc(C(=O)Nc2ccccc2C(=O)N2CCN(c3ccccc3)CC2)cc1,11.6%
13,O=C(Nc1ccc(S(=O)(=O)N2CCCCC2)cc1)C1CC(=O)N(c2ccc(F)cc2)C1 (stereo not given),-1.91%
14,O=C(O)Cc1ccc(NCc2ccccc2Cl)cc1,23.5%
15,CC(C)(C)NC(=O)CSc1nnc(NC(=O)CCc2ccccc2)s1,-0.182%
16,Cc1cc2cc3c(N)[nH]nc3nc2cc1C,20.7% (active)
17,O=C(Nc1cccc(NC(=O)c2ccc(Br)cc2)c1)c1ccccc1,2.45%
18,CCOc1ccc(C(=O)Nc2cccc(-c3ccc4nncn4n3)c2)cc1,-0.39%
19,CCC(=O)Nc1nnc(S(=O)(=O)N2CCCc3ccccc32)s1,1.29%
20,O=c1cc(-c2ccc(O)cc2)oc2c([C@@H]3O[C@H](CO)[C@@H](O)[C@H](O)[C@H]3O)c(O)cc(O)c12,-8.35%
21,Cn1ccc(=Nc2ccc(NC(=O)c3ccc(N=c4ccn(C)c5ccc([N+](=O)[O-])cc45)cc3)cc2)cc1,-1.72%
22,Cc1ccnc(NC(=O)c2ccoc2C)c1,35.7% (active)
23,COc1cccc(-n2c(=S)[nH]c3c(oc4ccccc43)c2=O)c1,18.5% (active)
24,C=CCc1ccccc1OCC(=O)N/N=C/c1ccccc1OCC,9.76%

row,SMILES,max response
1,O=C(CCC(=O)N1CCCC1)Nc1ccc([N+](=O)[O-])cc1,-2.89%
2,CC(=O)NS(=O)(=O)c1ccc(N/C(N)=N/c2nc(C)cc(C)n2)cc1,-0.472%
3,Cc1cc(=O)[nH]c(SCc2cccc(F)c2)n1,0.752%
4,Brc1ccccc1CN1CCC(Cc2ccccc2)CC1,-0.443%
5,CCCCCCC(O)(CCN1CCCCC1)c1ccccc1 (stereo not given),-3.74%
6,Cn1c(=NC(=O)c2ccco2)sc2cccc(F)c21,72.9% (active)
7,Cc1ccc(SCC(=O)Nc2ncc(C)s2)cc1,25% (active)
8,CCOc1ccccc1N1CCN(C(=O)COc2ccc3c(C)cc(=O)oc3c2)CC1,-3.54%
9,CCOC(=O)c1c(NC(C)=O)sc2c(O)c(Br)ccc12,-7.21%
10,CCOC(=O)c1c(NC(=O)CCCN2CCOCC2)sc2c1CC(C)(C)OC2,12.6%
11,CCNC(=O)c1sccc1-n1cccc1,2.68%
12,CCOC(=O)c1sc2nc(SC)nc(-c3ccccc3)c2c1N,-2.15%
13,Cc1cccc(COc2ccccc2/C=N/Nc2ccc([N+](=O)[O-])cc2)c1,-0.989%
14,C=CCN(c1ccc(C(N)=O)cc1)S(C)(=O)=O,-1.24%
15,COc1ccccc1-n1cnc2cc(NS(=O)(=O)c3ccccc3)ccc21,33.5% (active)
16,COC(=O)c1c(C)oc2ccc(N(C(=O)Oc3ccccc3)S(=O)(=O)c3ccccc3)cc12,-13.2%
17,CCc1ccc(NC(=O)CN2CCC(C(=O)c3ccc(OC)cc3)CC2)cc1,-4.07%
18,N/C(=N\OC(=O)CCC1CCCCC1)c1ccccn1,38.6% (active)
19,COc1cc(OC)c2c(c1C(CCN1CCCCC1)c1ccc(N(C)C)cc1)OC(=O)CC2c1ccc(N(C)C)cc1 (stereo not given),-4.1%
20,CCOC(CNC(=O)C1CCN(S(=O)(=O)c2ccc3nc4c(c(C(=O)O)c3c2)CC(C)CC4)CC1)OCC (stereo not given),-3.45%
21,Cc1[nH]n(-c2ccc([N+](=O)[O-])cc2)c(=O)c1C=NCCN1CCN(C(=O)c2ccccc2F)CC1,-3.41%
22,c1ccc(CSc2ncnc3c2sc2nc(N4CCOCC4)c4c(c23)CCCC4)cc1,-3.72%
23,O=C1Nc2ccccc2/C1=C/c1ccnc2ccccc12,-4.29%
24,CCOc1cc(NC(=O)CCl)c(OCC)cc1NC(C)=O,-3.13%

row,SMILES,max response
1,O=C(NCc1cccc(Cl)c1)C1CCC(=O)N(C2CC2)C1 (stereo not given),0.588%
2,CCCOc1ccc(C(=O)NCCc2ccccc2)cc1,27% (active)
3,Cc1ccc(N(CC(=O)Nc2cc(C)cc(C)c2)S(=O)(=O)c2cccc3nonc23)cc1,-2.6%
4,CC(=O)N1CCSc2ccc(S(=O)(=O)N3CCC(C)CC3)cc21,11.3%
5,O=S(=O)(c1cccc(S(=O)(=O)N2CCC(n3nnc4ccccc43)CC2)c1)N1CCCCC1,-11.1%
6,CCn1cc(C(=O)OCC(=O)Nc2cccc(C)c2)c(=O)c2ccc(C)nc21,-2.42%
7,Cc1cccn2c(=O)c3cc(C(=O)NCCN4CCOCC4)c(=N)n(Cc4cccnc4)c3nc12,-3.88%
8,CCOC(=O)C1CCN(S(=O)(=O)c2c(C)noc2C)CC1,-1.8%
9,Cc1cnc(C(=O)OCc2c(C)cc(C(C)(C)C)cc2C)cn1,-3.25%
10,O=C(Nc1ccc(NC(=O)c2ccccc2F)cc1)c1ccccc1F,12.7%
11,O=C(/C=C/c1ccccc1)c1ccoc1,40.4% (active)
12,Cc1ccc(-c2csc(NNC(=O)c3ccccc3)n2)cc1,-2.93%
13,COc1cccc(NC(=O)c2nn(-c3ccc(OC)cc3OC)c(=O)c3ccccc23)c1,-9.73%
14,Cc1cccc([C@@H]2[C@@H]3C(=O)N(C)C(=O)[C@@H]3[C@@H]3C(=O)Nc4ccccc4C(=O)N23)c1,1.14%
15,O=C(C1CCCN(S(=O)(=O)c2ccc([N+](=O)[O-])cc2)C1)N1CCCCC1 (stereo not given),1.11%
16,O=C(NCc1ccccc1Cl)C1CCCO1 (stereo not given),-1.7%
17,O=C(c1c(F)cccc1F)N1CCN(S(=O)(=O)c2ccc3c(c2)OCCO3)CC1,13.2%
18,O=C(Cn1nc(C(=O)O)c2ccccc2c1=O)Nc1ccc(F)cc1,5.62%
19,CCOC(=O)c1nnn2c1nc(N1CCN(c3ccccc3)CC1)c1ccccc12,-4.05%
20,Cc1ccc(NC(=S)NC2CCCC2)cc1,26.6% (active)
21,O=C(CSc1ccccc1)Nc1nnc(/C=C/c2ccccc2)s1,0.905%
22,Cc1ccc(-c2noc(CSc3nnc(-c4ccncc4)n3-c3ccc(F)cc3)n2)cc1,0.685%
23,CCCCOC(=O)c1[nH]c(C)c(C(=O)OC)c1C,60.6% (active)
